IL1B secr inh – inflammasome signaling inhibition, IL-1 beta readout; THP-1 LPS/ATP IL-1B secretion, AlphaLISA, 16 h; hits give low values; activity change, % at 57.5 µM; 360,000 tested, 4.7% active; AID 743279; in the data active means activity change below about -50%; inconclusive means mostly about -30% to -49%; further: on the % scale 0 is the no-effect control and ±100 the full control effect
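THP-1 cells pretreated 1 hr with compounds (up to 57.5 uM final), then stimulated with LPS (250 ng/mL final) plus ATP (1.25 mM final); secreted IL-1B measured by AlphaLISA after 16 hr, decreased signal indicating inhibition.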
TDP1 cell CPT – DT40-hTDP1 cell growth loss with CPT; chicken DT40 Tdp1-/-;hTDP1 cells + 20 nM CPT, ATP luminescence, 48 h; Potency, µM (doses to about 46.2 µM), for inactives: at the top dose activity change, negative = growth inhibition, most hits filed as inhibitors; 420,000 tested, 12% active; AID 686979; further: potency means the concentration at half of the fitted maximal effect; on the % scale 0 is the no-effect control and ±100 the full control effect; nearly all actives have a fitted effect of over 55% in size
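Cell growth measured by CellTiter-Glo luminescence after a minimum 48 h, 37 C compound exposure with 20 nM CPT in Tdp1-knockout DT40 cells stably expressing hTDP1, seeded 400/well; qHTS titration format.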
SW480 rereplic – inducers of DNA re-replication in SW480 colon cancer cells. SW480 DNA re-replication, Hoechst DNA content imaging, 48 h. Potency, µM (highest dose often 46.1 µM), inactives show top-dose re-replication activation, most hits filed as activators. 340,000 tested, 1.8% active; further: potency means the concentration at half of the fitted maximal effect; % of control where 0% means no effect; nearly all actives have a fitted effect of over 55% in size
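First, 250 cells per well were seeded. Next, compound or vehicle (23 nL) was pinned in, plates sat 48 hr at 37 C. Finally Hoechst was added for 40 min before fluorescence scanning.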
BCR signal inh – inhibitors of chronic active B-cell receptor signaling | ABC-DLBCL IkBa-CBG/CBR reporter, luminescence ratio, 4 h | Potency, µM (titrated, usually from 46.1 µM), for inactives: at the highest dose activity change, negative = inhibition, hits mostly inhibitors | 340,000 tested, 0.05% active; active means well fitted inhibition curve with a large enough effect in the signal ratio, with a control signal flat, not every such curve was filed as active; inconclusive means small, poorly fitted or top-dose-only effect, or effect the other way, or a change in a side signal; the % refers to the signal ratio;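 further: potency means the concentration at half of the fitted maximal effect; plate controls were basal doxycycline-induced cells for no effect and cells given 10 µM MG132 for full effect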
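TMD8 human ABC-DLBCL cells with doxycycline-inducible IκBα–green luciferase fusion and unfused red luciferase, in 0.5% FBS medium; compounds up to 46 uM, 4 h at 37C. Green/red luminescence ratio, filter-overlap corrected, fitted to concentration-response curves.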
DT40 TDP1 no CPT – qHTS for Inhibitors of human tyrosyl-DNA phosphodiesterase 1 (TDP1): qHTS in cells in absence of CPT. DT40 Tdp1-/- hTDP1 cells, no CPT, ATP luminescence, 48 h. Potency, µM (doses to about 46.2 µM), inactives show top-dose activity change, negative = growth inhibition, hits mostly inhibitors. 420,000 tested, 15% active; further: potency means the concentration at half of the fitted maximal effect; on the % scale 0 is the no-effect control and ±100 the full control effect; nearly all actives have a fitted effect of over 55% in size
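Chicken DT40 Tdp1-/- cells stably complemented with human TDP1 were seeded at 400 cells/well with DMSO in place of 20 nM camptothecin. After compound pinning, cells grew at least 48 hr at 37 °C; viability read by CellTiter-Glo luminescence.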
MCF10A rereplic – inducers of DNA re-replication in MCF 10A breast cells | MCF 10A DNA re-replication, Hoechst nuclear intensity, 48 h | Potency, µM (top dose mostly 46.1 µM), for inactives: at the top dose activity, positive = re-replication, actives largely listed as activators | 350,000 tested, 2.9% active | AID 624296; further: potency means the concentration at half of the fitted maximal effect; % of control where 0% means no effect; nearly all actives have a fitted effect of over 50% in size
* marks the source's active call; other numbers are inactive results; ? = inconclusive; · = no result given; [ ] = dose if it differs, or a comment. A selection: hits, their analogues and other compounds. The true share with any hit is near 19%. Unless noted, the call rests on the fitted dose curve; in most records, active means well fitted curve in the direction sought with a large enough effect; inconclusive means small, poorly fitted or top-dose-only effect, or another doubt; inactive means no such curve, though single readings can be large; an effect the other way counts as inactive or inconclusive.

SMILES	IL1B secr inh	TDP1 cell CPT	SW480 rereplic	BCR signal inh	DT40 TDP1 no CPT	MCF10A rereplic
Cc1ccc(NC(=O)CSc2ccc(Br)cc2)cc1S(=O)(=O)N1CCOCC1	?	18.4µM*	-3.8%	-8.8%	25.9µM*	0.0%
COc1ccc(-c2nnc(N3CCC(C)CC3)c3ccccc23)cc1	2.6	?	-2.5%	1.6%	16.4µM*	12.3%
C=CCN1C(=O)c2cccc3c(N4CCCCC4)ccc(c23)C1=O	18.5	?	?	21.1%	?	16.4µM*
CCOC(=O)c1[nH]c(C)c(CCC(=O)Nc2ccccc2C(=O)OC)c1C	·	13µM*	·	·	16.4µM*	·
COc1ccc(-c2cc(C(=O)N(C)CC(=O)Nc3ccccc3Br)c3ccccc3n2)cc1OC	-29.3	16.4µM*	-28.7%	?	18.4µM*	-2.3%
COc1cc(Cl)c(C)cc1NC(=O)c1cc2c(Cl)nc3ccc(C)cc3c2s1	·	-4.5%	·	·	-17.6%	·
CCOC(=O)C(N)CSC1CC(=O)N(CCc2ccccc2)C1=O (stereo not given)	0.0	-17.0%	-45.8%	-8.6%	25.0%	?
Cc1cccc(C(=O)OCC(=O)NC23CC4CC(CC(C4)C2)C3)c1O	-9.4	9.2µM*	28.2%	-4.5%	18.4µM*	3.1%
CCOc1ccc(/C=N/NC(=O)c2ccccc2O)cc1CN1CC2CC(C1)c1cccc(=O)n1C2 (stereo not given)	6.3	?	?	?	?	-31.1%
CCn1c(Cc2ccc(OC)cc2)nc2ccccc21	-50.5*	?	2.5%	-0.1%	-27.6%	23.1%
CC(=O)c1cccc(NC(=O)Cn2cc(C(=O)c3cccc(Cl)c3)c(=O)c3ccc(C)nc32)c1	·	-1.8%	·	·	-1.0%	·
O=C(Nc1cccnc1)c1ccc(Oc2ccccc2)cc1	-15.0	23.1µM*	?	-2.5%	?	10.3%
CCCCn1ccnc1C(=O)c1cc(S(=O)(=O)N2CCOCC2)ccc1C	-2.7	11.6µM*	-2.1%	21.3%	10.3µM*	1.7%
COc1ccc(-c2noc(-c3csc([C@@H]4O[C@H](CO)[C@H](O)[C@H](O)[C@H]4O)n3)n2)cc1OC	14.2	-4.6%	·	·	14.2%	·
COc1ccc(CCNC(=O)C(=O)Nc2ccc(C)cc2)cc1OC	·	·	·	3.7%	·	·
C=CCN1C(=O)c2cccc3c(Br)ccc(c23)C1=O	?	13.1%	-1.0%	?	0.7%	-5.9%
Cc1ccccc1NC(=O)CN1C(=O)S/C(=C\c2ccc(-c3cc(C(=O)O)ccc3C)o2)C1=O	-3.7	-2.0%	8.6%	2.9%	-27.1%	?
COc1ccc(C(C)(O)c2nc(-c3cccc(F)c3)cs2)cc1 (stereo not given)	59.9	?	·	·	?	·
c1ccc(CN2CCN(CCOCCOc3cccc4ccccc34)CC2)cc1	-81.2*	-9.1%	4.0%	?	?	?
Cc1nc(N)sc1-c1csc(Nc2ccccc2)n1	-2.4	?	?	?	?	?
CCCC(=O)N=c1sc2c(OC)ccc(OC)c2n1C	12.7	-25.2%	2.0%	?	-10.9%	-2.5%
CC(=O)c1ccc(NS(=O)(=O)c2ccc([N+](=O)[O-])cc2)cc1	-9.1	-0.9%	-10.3%	·	-18.1%	-28.6%
O=C(c1cnc(N2CCCCC2)c2ccccc12)N1CCN(c2cccc(Cl)c2)CC1	·	?	·	·	16.4µM*	·
CNC(=O)c1ccc2c(c1)N(Cc1cc(C)ccc1C)C(=O)c1ccccc1S2	·	?	·	6.1%	?	·
CCOc1ccc(Cl)cc1S(=O)(=O)N1CCC(C(=O)NCc2ccncc2)CC1	11.8	6.7%	-3.0%	-1.9%	-0.5%	6.1%
SMILES	IL1B secr inh	TDP1 cell CPT	SW480 rereplic	BCR signal inh	DT40 TDP1 no CPT	MCF10A rereplic
CCOc1ccc(C2=Nc3ccc(Br)cc3C(c3ccc(N4CCOCC4)cc3)=NN2)cc1	-25.2	?	3.8%	?	14.6µM*	12.0%
Cc1cc(C(=O)C(=O)N(C)C)c(C)n1-c1ccc(Cl)cc1	8.8	?	-14.0%	6.1%	18.4µM*	-5.6%
CCOC(=O)N1CCN(C(=O)COC(=O)c2cc(C)ccc2C)CC1	25.8	-0.4%	1.3%	-7.9%	-12.1%	2.8%
CC1CCC(C(C)(C)O)CC2=C1CCC2C (stereo not given)	·	1.7%	·	·	18.4%	·
O=C(c1cccnc1)N1N=C2CCCCCC2C1(O)C(F)(F)F (stereo not given)	-8.6	9.9%	-2.0%	-0.5%	-22.9%	-0.2%
O=C(NCc1ccc2c(c1)OCO2)Nc1ccc([N+](=O)[O-])cc1	3.0	20.6µM*	-0.1%	-6.8%	4.11µM*	12.4%
Cc1cccc(Cn2cc3c(=O)n(CC(=O)Nc4cccc(C)c4C)nc-3c3cc(F)ccc32)c1	·	-1.9%	·	·	-24.9%	·
CC(=O)c1cccc(NC(=O)c2nc(-c3ccccc3)n(-c3ccccc3C)n2)c1	·	25.9µM*	·	·	20.6µM*	·
Cc1cc(C)c(C(=O)CSc2n[nH]c(=O)n2C2CC2)cc1C	-7.2	11.2µM*	-3.2%	-3.3%	20µM*	-0.7%
COc1cccc(OCc2cc(C3Nc4ccccc4C(=O)N3c3ccccc3)ccc2OC)c1 (stereo not given)	·	10µM*	·	·	12.6µM*	·
COC(=O)c1cc(CNC(=O)c2ccc3ccccc3n2)cc(NC(=O)c2cccc(OC)c2)c1	·	-0.9%[9.04 µM]	·	·	-13.6%	·
O=c1c(-c2cccc(F)c2)nc2cncnc2n1-c1ccccc1	·	1.2%	·	·	0.2%	·
Cc1ccc(C)c(N2CCN(C(=O)c3cn(CC(C)C)c(=O)c4c3c3ccccc3n4C)CC2)c1	·	?	·	·	23.1µM*	·
CCC(C)NC(=O)c1cc2c(=O)n(CC)c3ccccc3c2s1 (stereo not given)	?	?	-8.8%	-1.1%	?	10.6%
COc1ccc(C)cc1-n1nnnc1SCC(=O)NC1CCS(=O)(=O)C1 (stereo not given)	0.3	-6.4%	27.7%	0.0%	14.6%	0.3%
Cc1cc(C(=O)O)ccc1-c1ccc(/C=C2\NC(=O)N(Cc3ccccc3Cl)C2=O)o1	0.0	23.3%	?	4.0%	-12.8%	2.31µM*
CC(=O)OC1CC[C@@]2(C)C(CCC3C2CC(=O)[C@@]2(C)C3CC3CC(C)=CC(=O)C32)C1 (stereo not given in full)	-7.3	18.4µM*	-11.2%	0.7%	14.6µM*	-6.2%
CCOC(=O)c1cc(C#N)c(N2CCN(C(=O)c3ccccc3)CC2)nc1C(F)(F)F	4.4	-27.7%	14.6µM*	-7.6%	?	-7.0%
COc1ccc2nc(N/C(N)=N/C(=S)Nc3c(C)cccc3C)nc(C)c2c1	-62.7*	16.4µM*	26.2%	-0.9%	20.6µM*	?

High-throughput results from PubChem BioAssay.
